Bioassay records as filed in PubChem BioAssay.
CHX counter – affects cycloheximide protein synthesis inhibition readout, counter-screen. cell reporter, cycloheximide protein synthesis inhibition counterscreen. max response, %. 12% of 300,000 active; in the data active = max response mostly above about 13%, no sharp cut-off; inactive = mostly below about 14%; note: read at 38.3 µM for the half of the compounds with a filed dose; 0% is about no effect
Shiga inhibitor – Shiga toxin inhibition | Vero cells, Shiga toxin protein synthesis inhibition reporter | inhibition, % at 38.7 µM | 9.2% of 290,000 active | AID 2315; in the data active = inhibition mostly above about 28%, no sharp cut-off; inactive = mostly below about 43%; note: 0% is about no effect
Pf growth 48h – inhibits P. falciparum growth in the first generation, 48 h; P. falciparum luciferase growth in erythrocytes, 48 h; Potency, µM (doses to about 28.7 µM), for inactives: at the highest dose activity change, negative = inhibition, hits mostly inhibitors; 5.9% of 310,000 active; note: potency is the fitted concentration of half-maximal effect; % is set by controls: 0 for no effect and ±100 for the full control effect
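In quantitative HTS format, infected erythrocytes bearing luciferase-reporter parasites were treated for a single generation at 37 C. Luminescence after adding detection reagent served as the growth measure.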
LmPK inh – blocks Leishmania mexicana pyruvate kinase activity; Q27686; purified LmPK, Kinase-Glo ATP luminescence, 1 h; Potency, µM (top dose mostly 57.5 µM), inactives show at the top dose activity change, negative = inhibition, usual class: inhibitors; 0.37% of 290,000 active; AID 1721; note: potency is the fitted concentration of half-maximal effect; % is set by controls: 0 for no effect and ±100 for the full control effect
Target sequence (Q27686 whole entry, looked up): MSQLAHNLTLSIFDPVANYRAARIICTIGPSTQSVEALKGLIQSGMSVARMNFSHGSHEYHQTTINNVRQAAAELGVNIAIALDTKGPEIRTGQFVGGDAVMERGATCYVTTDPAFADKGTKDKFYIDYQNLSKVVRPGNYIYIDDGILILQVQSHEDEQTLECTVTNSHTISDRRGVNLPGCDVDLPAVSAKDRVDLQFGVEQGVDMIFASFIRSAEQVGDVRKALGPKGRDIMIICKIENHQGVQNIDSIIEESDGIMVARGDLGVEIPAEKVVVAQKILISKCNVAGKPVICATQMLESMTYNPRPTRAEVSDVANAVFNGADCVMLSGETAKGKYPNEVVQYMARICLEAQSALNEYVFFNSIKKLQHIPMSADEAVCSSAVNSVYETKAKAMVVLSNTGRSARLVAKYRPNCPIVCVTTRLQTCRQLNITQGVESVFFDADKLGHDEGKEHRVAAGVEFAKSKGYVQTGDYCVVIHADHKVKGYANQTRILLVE
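Purified LmPK (0.1 nM) with 0.5 mM PEP and 0.1 mM ADP in imidazole buffer pH 7.2 with MgCl2/KCl, 1 h at room temperature. ATP formed was read by luciferase luminescence and normalized to no-enzyme and uninhibited controls.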
Pf growth 96h – P. falciparum growth inhibition at 96 hour, primary screen for plastid delayed-death inhibitors; P. falciparum luciferase reporter growth, 96 h; Potency, µM (doses to about 28.7 µM), for the others: top-dose activity change, negative = inhibition, hits mostly inhibitors; 6.9% of 320,000 active; AID 504834; note: potency is the fitted concentration of half-maximal effect; % is set by controls: 0 for no effect and ±100 for the full control effect
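Two-generation exposure (96 h) targets delayed-death phenotype. Reporter parasites carrying integrated firefly luciferase, in red cells at 2% hematocrit and 0.05% parasitemia final, kept at 37 C, 5% CO2; luminescence loss indicates inhibition.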
Numbers without * were called inactive; [ ] = remark or other dose. This is a sample that favours compounds with a hit; in the whole collection about 22% have one here. Unless noted, calls come from the whole dose curve; as a rule, active = well fitted inhibition curve with a large enough effect; inconclusive = small, poorly fitted or top-dose-only effect, or another doubt; inactive = no such curve, though single readings can be large or run the other way.

How did Cc1oc(S(=O)(=O)N2CCCCC2)cc1NC(=O)Nc1ccc(Cl)cc1 do in these assays?
CHX counter: -3; Shiga inhibitor: 16; Pf growth 48h: inconclusive; LmPK inh: 5%; Pf growth 96h: inconclusive

How did CCc1cccc2c(C(=O)CN3C(=O)N(C)C4(CCCCC4)C3=O)c[nH]c12 do in these assays?
Pf growth 48h: inconclusive; Pf growth 96h: -22%

How did CC1=C(C(=O)Nc2ccccc2)C(c2ccccc2)N2C(=O)CSC2=N1 (configuration not stated) do in these assays?
CHX counter: -2; Shiga inhibitor: -21; LmPK inh: 10%; Pf growth 96h: 32%

Results for C[C@@H]1NC(=O)[C@@]2(C)[C@@H](c3ccccc3)[C@H]3COc4ccc(Cl)cc4[C@@H]3N2C1=O ?
Pf growth 48h: 14%; Pf growth 96h: inconclusive

Results for CCOc1ccc(N2C(=O)Nc3ccccc3C2(O)C(=O)N2CCN(c3ccccn3)CC2)cc1 (configuration not stated) ?
CHX counter: -3; Shiga inhibitor: 4; Pf growth 48h: 0%; LmPK inh: 3%; Pf growth 96h: 5%

What do the screens show for `NC(=O)c1nn(-c2ccccc2)nc1N`?
CHX counter: 18*; Shiga inhibitor: 16; Pf growth 48h: 16%; LmPK inh: -15%; Pf growth 96h: -14%

How did COc1cccc(NC(=O)CN(C)C(=O)c2ccc(OCC3CCCO3)cc2)c1 (configuration not stated) do in these assays?
Pf growth 48h: -10%; Pf growth 96h: 16%

How did COC(=O)C(C)n1cnc2c(nnn2-c2ccc(OC)cc2)c1=O (configuration not stated) do in these assays?
CHX counter: -1; Shiga inhibitor: -25; Pf growth 48h: 14%; LmPK inh: 2%; Pf growth 96h: 4.1µM*

How did COc1cc(CN2CC(=O)N(c3cc(Cl)ccc3C)C2=S)cc(OC)c1OC do in these assays?
CHX counter: -4; Shiga inhibitor: -9; Pf growth 48h: 2.6µM*; LmPK inh: 2%; Pf growth 96h: -17%

How did COc1ccc(CNC(=O)Nc2cc(C)cc(C)c2)cc1 do in these assays?
CHX counter: 24*; Shiga inhibitor: 48*; Pf growth 48h: 6%; LmPK inh: 3%; Pf growth 96h: 8%

What do the screens show for `CC(=O)c1ccc(OCCCC(=O)NCc2nnc3ccccn23)cc1`?
Pf growth 48h: 1%; Pf growth 96h: 11%

Results for CCOC(=O)N1CCN(C(=O)c2ccc(Cn3c(=S)[nH]c4cc(OCC)c(OCC)cc4c3=O)cc2)CC1 ?
CHX counter: -4; Shiga inhibitor: -4; Pf growth 48h: inconclusive; LmPK inh: 2%; Pf growth 96h: 35%

What do the screens show for `Cc1cc(C)cc(C(=O)N2CCC3(CC2)NCCc2[nH]cnc23)c1`?
CHX counter: -4; Shiga inhibitor: 16; Pf growth 48h: 1%; LmPK inh: 8%; Pf growth 96h: 15%

Results for COC(=O)c1ccccc1NC(=O)c1cnn2cccnc12 ?
CHX counter: -1; Shiga inhibitor: -14; Pf growth 48h: 7%; LmPK inh: 4%; Pf growth 96h: 18%

Results for CN(C)c1ccc(N=Cc2nc(-c3ccccc3)oc2O)cc1 ?
CHX counter: 11; Shiga inhibitor: 17; Pf growth 48h: inconclusive; LmPK inh: -3%

What do the screens show for `CCN1C(=O)N/C(=C/c2cc(C)n(Cc3ccccc3)c2C)C1=O`?
CHX counter: 27*; Shiga inhibitor: 37*; Pf growth 48h: inconclusive; LmPK inh: -1%; Pf growth 96h: inconclusive

How did Oc1ccc(N=Nc2ccccc2C(F)(F)F)c2cccnc12 do in these assays?
CHX counter: -6; Shiga inhibitor: -4; Pf growth 48h: 1.5µM*; LmPK inh: -3%; Pf growth 96h: 0.93µM*

Results for CCCCOc1ccc(CSc2nncn2N)cc1 ?
CHX counter: 31*; Shiga inhibitor: 65*; Pf growth 48h: 102%; LmPK inh: -2%

What do the screens show for `Cc1ccccc1NC(=O)NCCCN1CCN(c2ccccc2)CC1`?
CHX counter: 1; Shiga inhibitor: -15; LmPK inh: 1%; Pf growth 96h: 2.3µM*

How did CCOC(=O)c1nc(C)nc(Sc2n[nH]c(-c3cc(C(F)(F)F)cc(C(F)(F)F)c3)n2)c1C do in these assays?
CHX counter: -1; Shiga inhibitor: -11; Pf growth 48h: 0%; LmPK inh: 10%; Pf growth 96h: -3%

What do the screens show for `COc1ccc(CNC(=O)CS(=O)Cc2nc(-c3ccc(C)cc3)oc2C)cc1` (configuration not stated)?
CHX counter: -1; Shiga inhibitor: -11; LmPK inh: 9%; Pf growth 96h: 7.4µM*

How did COc1ccc(O)c(-c2cn[nH]c2-c2cccs2)c1 do in these assays?
CHX counter: -2; Shiga inhibitor: -8; Pf growth 48h: 7%; LmPK inh: 1%; Pf growth 96h: inconclusive

What do the screens show for `CSc1ccccc1NC(=O)c1cc(C(C)C)on1`?
CHX counter: 50*; Shiga inhibitor: 117*; LmPK inh: -16%

What do the screens show for `O=C1CCC(=O)N1CO`?
Pf growth 48h: 59%; Pf growth 96h: 94%

What do the screens show for `CCOc1ccc(N2C(=O)CC(N)C2=O)cc1` (configuration not stated)?
CHX counter: -3; Shiga inhibitor: 5; Pf growth 48h: -11%; LmPK inh: -2%; Pf growth 96h: -6%

Results for CCOCCCNCc1cccc(OCc2ccc(F)cc2)c1 ?
CHX counter: -4; Shiga inhibitor: 11; Pf growth 48h: inconclusive; LmPK inh: -2%; Pf growth 96h: 12µM*

How did Cc1c(C)n(C)c2ccc(C(=O)NCCCN3CCN(c4ccccc4F)CC3)cc12 do in these assays?
CHX counter: -4; Shiga inhibitor: -5; Pf growth 48h: 10µM*; LmPK inh: 1%; Pf growth 96h: -20%

Results for Cc1ccc(S(=O)(=O)N(CC(=O)Nc2cccc(N(C)S(C)(=O)=O)c2)c2ccc(Cl)c(Cl)c2)cc1 ?
CHX counter: -2; Shiga inhibitor: -3; Pf growth 48h: 13µM*; LmPK inh: -1%; Pf growth 96h: inconclusive

What do the screens show for `Cc1cc(Cl)ccc1OC(C)C(=O)Nc1cnn(CCCC(=O)O)c1` (configuration not stated)?
CHX counter: -2; Shiga inhibitor: 2; Pf growth 48h: 40%; LmPK inh: -1%; Pf growth 96h: 4%

Results for CCc1ccc(CN(C)C(=O)c2cc(S(=O)(=O)N3CCOCC3)ccc2N2CCCC2)cc1 ?
Pf growth 48h: 12µM*; Pf growth 96h: inconclusive

What do the screens show for `CCc1ccc(C(=O)/C=C/Nc2ccc(S(=O)(=O)Nc3onc(C)c3C)cc2)cc1`?
CHX counter: 50*; Shiga inhibitor: 92*; Pf growth 48h: 15%; LmPK inh: 0%; Pf growth 96h: -7%

Results for CCCCn1c(=O)c2c(nc3n2CCCN3Cc2ccccc2)n(C)c1=O ?
CHX counter: -4; Shiga inhibitor: -16; Pf growth 48h: 5.2µM*; LmPK inh: -1%; Pf growth 96h: inconclusive

How did COc1cccc(-c2nnc(NC(=O)c3ccc4ncsc4c3)o2)c1 do in these assays?
CHX counter: 1; Shiga inhibitor: 13; Pf growth 48h: inconclusive; LmPK inh: 0%; Pf growth 96h: 13µM*

Results for COc1ccc(C)cc1NC(=O)/C=C/c1ccc(OC)c(S(=O)(=O)N2CCOCC2)c1 ?
Pf growth 48h: 9.3µM*; Pf growth 96h: 5.2µM*
